Test results: PubChem BioAssay AID504832 (National Center for Advancing Translational Sciences (NCATS), 2011)
The campaign covered roughly 310,000 compounds. About 18,000 (5.8%) were called active. Entries that show only a call come without a potency. Roughly 22% stayed inconclusive and do not appear here. Calls follow the shape of the dose curve; as a rule, active = well fitted inhibition curve with a large enough effect; inconclusive = small, poorly fitted or top-dose-only effect, or another doubt; inactive = no such curve, though single readings can be large or run the other way. The full list was thinned out, with actives kept by preference.

Experiment: Primary qHTS for delayed death inhibitors of the malarial parasite plastid, 48 hour incubation
Details: P. falciparum luciferase growth in erythrocytes; series mostly up to 28.7 µM
Excerpt: The goal of this screen is to discover new antimalarial compounds that act by inhibiting the development of the apicoplast in the malarial parasite Plasmodium falciparum. The biochemical processes that make this organelle essential for erythrocytic stage parasites are not well understood. However, antibiotics such as azithromycin and tetracycline, which target the apicoplast translational machinery, have a potent antimalarial effect.
We have developed a cell-based assay that measures parasite growth based on the expression of an integrated copy of a firefly luciferase reporter. To detect small molecules that cause this "delayed death" phenotype, erythrocytes infected with the luciferase-expressing parasites were incubated with compounds for either one or two generations, corresponding to 48 and 96 hours, respectively. Compounds that inhibit parasite growth in the second generation, but not the first, should be enriched in antimalarials that target the apicoplast. Growth inhibition is detected by a decrease in luciferase activity.
Assay Provider: David Fidock and Eric Ekland, Columbia University
Keywords: NIH Roadmap, MLPCN, MLI, MLSMR, qHTS, NCGC, qHTS, malaria, luciferase, viability
Four microliters of culture medium (RPMI 1640 with 0.5% w/v Albumax (GIBCO), 24 mM sodium bicarbonate and 10 ug/mL gentamycin) were dispensed by a Multi-drop Combi into white solid 1536-well plates (Grenier) and 23 nL compound was added by a pin tool. Four microliters of infected erythrocytes (2% hematocrit, 0.1% parasitemia final concentration) in culture medium were dispensed and the plates incubated for 48 hours at 37 C in 5% CO2. Two microliters of luciferase detection reagent was added and luminescence was detected by a ViewLux (PerkinElmer) reader.
Potency is read from the fitted curve at half-maximal effect.

| SMILES | Potency |
| --- | --- |
| O=C(Nc1ccc(-c2csc(Nc3cccc(C(F)(F)F)c3)n2)cc1)c1cccc(C(F)(F)F)c1 | 9.28 µM (active) |
| CCCOc1ccc(NC(=O)C2CCCNC2=O)cc1 (stereo unspecified) | inactive |
| O=C(NCc1ccccc1)c1onc(CSc2nc3ccccc3[nH]2)c1C(=O)NCc1ccccc1 | 1.17 µM (active) |
| Cc1ccc(CNS(=O)(=O)CCNC(=O)c2ccccc2)cc1 | inactive |
| Cc1ccc(N(CC(=O)NCC2CCCO2)C(=O)CNS(=O)(=O)c2ccc(Cl)cc2)cc1 (stereo unspecified) | inactive |
| COc1ccc(NC(=O)CN(C)C(=O)c2ccc(COc3ccccc3)o2)cc1 | inactive |
| Cc1ccc(C(=O)O/N=C(\N)c2ccccn2)cc1Cl | inactive |
| Cc1ccccc1N1CCN(CCCN2C(=O)C3CCCCN3C2=O)CC1 (stereo unspecified) | inactive |
| O=C(NC1CCN(Cc2ccccc2)CC1)c1c(F)cccc1F | inactive |
| Cc1cccc(NS(=O)(=O)c2ccc(-c3cnc(C4CC4)o3)cc2)c1 | inactive |
| COc1ccc(C(=O)NCC(=O)N/N=C/c2ccc([N+](=O)[O-])s2)cc1OC | inactive |
| CCOc1ccccc1N1CCN(C(=O)c2ccc3[nH]c(C)c(C)c3c2)CC1 | inactive |
| O=C(NCCCc1ccccc1)C(=O)c1c[nH]c2ccccc12 | inactive |
| COc1cc(C2C(C(=O)c3ccco3)=C(O)C(=O)N2c2cc(C)on2)ccc1OCc1ccccc1 (stereo unspecified) | inactive |
| Cc1onc(-c2ccccc2)c1C(=O)N1CCOCC1 | inactive |
| CCc1nn(CCCC(=O)NCc2ccc(C)cc2)c(=O)c2cc3occc3n12 | inactive |

| SMILES | Potency |
| --- | --- |
| O=C(NNC(=O)c1ccc(-n2cncn2)c([N+](=O)[O-])c1)c1ccccc1 | inactive |
| CCN(CC(=O)Nc1ccc2c(c1)OCO2)S(=O)(=O)c1ccccc1 | inactive |
| CCOC(=O)c1c(-c2cccc(N)c2)cn2ccccc12 | inactive |
| O=C(CNc1ccccc1N1CCCC1=O)Nc1cc(Cl)ccc1-n1cncn1 | inactive |
| CC(C)Cc1cc(C(=O)Nc2cc(Br)ccc2O)no1 | 1.85 µM (active) |
| Cc1ccc2[nH]c(=O)c(CN(C)S(=O)(=O)c3cccc4nonc34)cc2c1 | inactive |
| Cc1ccc(CS(=O)Cc2ccc(C(=O)N3CCOCC3)o2)cc1 (stereo unspecified) | inactive |
| O=C(Cc1ccc(Cl)cc1)NC1CCS(=O)(=O)C1 (stereo unspecified) | inactive |
| COc1ccc(Cl)cc1NS(=O)(=O)c1cccc(C(=O)NCC2CCCO2)c1 (stereo unspecified) | inactive |
| COc1ccc(Cc2nnc(NC(=O)c3cc(OC)c(OC)c(OC)c3)s2)cc1OC | inactive |
| Cc1cc(NC(=O)Nc2c[nH]c(=O)[nH]c2=O)ccc1Br | inactive |
| O=C(CCl)Nc1cccc(CP(=O)(c2ccccc2)c2ccccc2)c1 | 10.4 µM (active) |
| Cc1cccc(CNS(=O)(=O)c2ccc(-c3cnc(C4CC4)o3)cc2)c1 | inactive |
| Brc1ccc(Nc2c3c(nc4ncnn24)CCC3)cc1 | 0.586 µM (active) |
| Cc1ccc(NC(=O)NNC(=O)c2sccc2-n2cccc2)cc1 | inactive |
